# Values without a mark were called inactive. Records with an inconclusive call do not appear. Active and inactive are the calls of the source. Calls come from the whole dose curve; as a rule, active = well fitted curve in the direction sought with a large enough effect; inconclusive = small, poorly fitted or top-dose-only effect, or another doubt; inactive = no such curve, though single readings can be large; an effect the other way counts as inactive or inconclusive.
# What was measured:
# [1] = target: Cytochrome P450 3A4 (Homo sapiens) (UniProt P08684); experiment: qHTS Assay for Inhibitors and Substrates of Cytochrome P450 3A4 (AID 884); note: nearly all actives have a fitted effect of over 50% in size; note: potency is the fitted concentration of half-maximal effect; for activity change, negative = inhibition: series mostly up to about 57 µM; % is set by controls: 0 for no effect and ±100 for the full control effect
# Method in brief: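 20 nM human CYP3A4 with 25 uM Luciferin-PPXE (at KM) in 200 mM KPO4, preincubated 10 min with compound; NADPH regeneration started a 60 min RT reaction. Luciferin detected by luminescence, normalized to 57 uM ketoconazole as full inhibition.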
# [2] = target: Cytochrome P450 3A4 (Homo sapiens) (UniProt P08684); experiment: qHTS Assay for Activators of Cytochrome P450 3A4 (AID 885); note: nearly all actives have a fitted effect of over 65% in size; note: potency is the fitted concentration of half-maximal effect
# Method in brief: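 Quantitative HTS format: compounds preincubated with 20nM human CYP3A4 and Luciferin-PPXE substrate at KM, reaction started by NADPH regeneration, stopped after 60 min, luciferase luminescence read 20 min later.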
# [3] = target: Cytochrome P450 2C9 (Homo sapiens) (UniProt P11712); experiment: qHTS Assay for Inhibitors and Substrates of Cytochrome P450 2C9 (AID 883); note: nearly all actives have a fitted effect of over 60% in size; note: potency is the fitted concentration of half-maximal effect; for activity change, negative = inhibition: % is set by controls: 0 for no effect and ±100 for the full control effect
# Method in brief: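 Signal: luciferase luminescence reporting luciferin produced by CYP2C9. Conditions: 10nM enzyme, Luciferin-H 100uM at KM, 25mM KPO4, 37C, 60 min NADPH-driven reaction. Reference: 57uM sulphaphenazole as 100% inhibition.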
# [4] = target: Cytochrome P450 2D6 (Homo sapiens) (UniProt P10635); experiment: qHTS Assay for Inhibitors and Substrates of Cytochrome P450 2D6 (AID 891); note: nearly all actives have a fitted effect of over 60% in size; note: potency is the fitted concentration of half-maximal effect;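 for activity change, negative = inhibition: luciferin methyl ether substrate demethylated by CYP2D6 with NADPH regeneration; % is set by controls: 0 for no effect and ±100 for the full control effect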
# Method in brief: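 Human CYP2D6 (5 nM) with 30 uM Luciferin-ME EGE (at Km) in 100 mM KPO4, compound preincubated 10 min, then NADPH regeneration system for 60 min at room temperature. Luciferin read by luminescence; normalized to 1.43 uM quinidine.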
# [5] = target: Cytochrome P450 2C19 (Homo sapiens) (UniProt P33261); experiment: qHTS Assay for Inhibitors and Substrates of Cytochrome P450 2C19 (AID 899); note: nearly all actives have a fitted effect of over 60% in size; note: potency is the fitted concentration of half-maximal effect; for activity, negative = inhibition: % is set by controls: 0 for no effect and ±100 for the full control effect
# Method in brief: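 Signal comes from luciferase acting on luciferin released by CYP2C19-mediated hydroxylation of Luciferin-H EGE, 10uM (KM). Assay mix: 5nM enzyme, 50mM KPO4; 60 min at 37C with NADPH regeneration. Data normalized against 57uM ketoconazole.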
# [6] = target: Alpha-galactosidase (Coffea arabica) (UniProt Q42656); experiment: Counterscreen for Glucocerebrosidase Inhibitors: qHTS Assay for Coffee Bean alpha-Galactosidase at pH 4.5 (AID 957);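 note: series mostly up to about 77 µM; plate controls were enzyme alone for no effect and no enzyme for full effect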
# Method in brief: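 Green coffee bean enzyme (2 nM final) was incubated with compounds (0.7 nM to 77 uM) and 4-methylumbelliferyl alpha-D-galactopyranoside (80 uM final) in 50 mM citric acid, 0.005% Tween-20, pH 4.5, 20 min at room temperature; AC50 from Hill fits.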
# [7] = target: Alpha-galactosidase (Coffea arabica) (UniProt Q42656); experiment: Counterscreen for Glucocerebrosidase Inhibitors: qHTS Assay for Coffee Bean alpha-Galactosidase at pH 5.9 (AID 998);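 note: plate controls were uninhibited enzyme for no effect and no-enzyme basal signal for full effect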
# Method in brief: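 Green coffee bean enzyme (2 nM) with 4-methylumbelliferyl alpha-D-galactopyranoside (80 uM) in 50 mM citric acid, 0.005% Tween-20, pH 5.9, 20 min at room temperature; compounds 0.7 nM–77 uM. Stopped at pH 10, fluorescence Ex365/Em440; Hill-fit AC50.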
# Chain of Cytochrome P450 2C19 (Homo sapiens) (P33261 whole entry, looked up): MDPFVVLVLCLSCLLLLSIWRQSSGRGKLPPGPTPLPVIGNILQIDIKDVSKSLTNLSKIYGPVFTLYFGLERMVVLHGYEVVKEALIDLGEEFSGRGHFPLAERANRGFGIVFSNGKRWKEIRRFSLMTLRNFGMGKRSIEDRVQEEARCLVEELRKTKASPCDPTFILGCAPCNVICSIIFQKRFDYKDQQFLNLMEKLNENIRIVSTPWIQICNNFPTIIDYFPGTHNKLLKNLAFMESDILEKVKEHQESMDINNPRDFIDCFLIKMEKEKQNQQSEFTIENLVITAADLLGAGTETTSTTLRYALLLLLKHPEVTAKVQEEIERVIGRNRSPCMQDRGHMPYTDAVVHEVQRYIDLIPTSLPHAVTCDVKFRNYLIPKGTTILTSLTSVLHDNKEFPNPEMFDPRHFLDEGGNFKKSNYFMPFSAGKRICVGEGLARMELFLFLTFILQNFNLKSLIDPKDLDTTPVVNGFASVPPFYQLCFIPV
# Chain of Cytochrome P450 2D6 (Homo sapiens) (P10635 whole entry, looked up): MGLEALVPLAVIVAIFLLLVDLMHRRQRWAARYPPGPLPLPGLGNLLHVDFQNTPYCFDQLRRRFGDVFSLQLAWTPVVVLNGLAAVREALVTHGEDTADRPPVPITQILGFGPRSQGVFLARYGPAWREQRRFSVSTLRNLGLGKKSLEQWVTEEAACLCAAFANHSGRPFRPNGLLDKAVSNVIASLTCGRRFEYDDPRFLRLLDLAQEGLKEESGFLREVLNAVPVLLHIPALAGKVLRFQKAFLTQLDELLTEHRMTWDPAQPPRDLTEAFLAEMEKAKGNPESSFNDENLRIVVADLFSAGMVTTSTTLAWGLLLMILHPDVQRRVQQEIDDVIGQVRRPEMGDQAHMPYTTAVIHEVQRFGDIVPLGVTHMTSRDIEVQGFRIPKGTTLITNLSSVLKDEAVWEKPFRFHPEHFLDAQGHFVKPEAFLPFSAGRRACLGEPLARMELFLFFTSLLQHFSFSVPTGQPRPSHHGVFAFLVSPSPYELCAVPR
# Chain of Cytochrome P450 2C9 (Homo sapiens) (P11712 whole entry, looked up): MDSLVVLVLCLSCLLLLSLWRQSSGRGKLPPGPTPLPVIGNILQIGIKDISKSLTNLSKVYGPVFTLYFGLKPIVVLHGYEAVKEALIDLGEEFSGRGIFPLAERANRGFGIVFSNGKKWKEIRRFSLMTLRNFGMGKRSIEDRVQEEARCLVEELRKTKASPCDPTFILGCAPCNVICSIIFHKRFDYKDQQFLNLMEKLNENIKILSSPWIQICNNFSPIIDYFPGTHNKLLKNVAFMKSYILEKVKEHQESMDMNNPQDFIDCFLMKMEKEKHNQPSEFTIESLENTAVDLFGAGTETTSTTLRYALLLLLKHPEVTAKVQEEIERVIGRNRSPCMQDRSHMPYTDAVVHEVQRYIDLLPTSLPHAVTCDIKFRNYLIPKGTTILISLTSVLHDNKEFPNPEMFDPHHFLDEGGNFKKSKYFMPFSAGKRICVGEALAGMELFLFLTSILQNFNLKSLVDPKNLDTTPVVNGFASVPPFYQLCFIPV
# Chain of Cytochrome P450 3A4 (Homo sapiens) (P08684 whole entry, looked up): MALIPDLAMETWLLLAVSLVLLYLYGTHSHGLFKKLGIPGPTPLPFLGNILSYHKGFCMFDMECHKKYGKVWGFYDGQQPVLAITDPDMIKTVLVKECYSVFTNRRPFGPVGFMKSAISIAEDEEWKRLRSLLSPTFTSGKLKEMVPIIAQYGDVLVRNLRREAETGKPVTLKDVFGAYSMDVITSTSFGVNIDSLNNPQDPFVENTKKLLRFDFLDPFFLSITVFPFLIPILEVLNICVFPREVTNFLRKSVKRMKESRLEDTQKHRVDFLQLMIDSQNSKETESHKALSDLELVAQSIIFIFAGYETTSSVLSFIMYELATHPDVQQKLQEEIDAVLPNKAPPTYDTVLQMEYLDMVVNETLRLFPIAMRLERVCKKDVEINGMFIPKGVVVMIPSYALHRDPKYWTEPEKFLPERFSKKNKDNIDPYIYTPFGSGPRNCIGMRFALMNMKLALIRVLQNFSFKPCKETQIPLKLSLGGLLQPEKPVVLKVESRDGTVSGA
# Chain of Alpha-galactosidase (Coffea arabica) (Q42656 whole entry, looked up): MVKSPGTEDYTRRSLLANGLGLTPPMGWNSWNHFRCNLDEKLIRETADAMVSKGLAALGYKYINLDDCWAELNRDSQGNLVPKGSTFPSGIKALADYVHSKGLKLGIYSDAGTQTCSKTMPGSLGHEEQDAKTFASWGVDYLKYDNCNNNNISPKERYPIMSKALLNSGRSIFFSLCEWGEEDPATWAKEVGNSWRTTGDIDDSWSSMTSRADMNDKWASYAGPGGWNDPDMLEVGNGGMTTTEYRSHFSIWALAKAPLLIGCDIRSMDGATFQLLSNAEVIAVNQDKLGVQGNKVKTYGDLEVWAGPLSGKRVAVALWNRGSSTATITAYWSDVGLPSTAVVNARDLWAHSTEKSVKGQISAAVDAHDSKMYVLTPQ
structure (smiles),measurement,setting,value
N#CC(C#N)=NNc1cccc(Cl)c1,Potency,[1],1.26 µM (active)
same,Potency,[2],inactive
CN1CCc2nc(CO)c(CO)cc2C1,"activity change, negative = inhibition",[3],21.8% [at 11.4 µM]
same,"activity change, negative = inhibition",[1],-11.6% [at 11.4 µM]
same,"activity change, negative = inhibition",[4],-13.1% [at 11.4 µM]
same,"activity, negative = inhibition",[5],81.3% [at 11.4 µM]
Clc1cc(Cl)c(Cl)c(Cl)c1Cl,Potency,[1],inactive
COCOc1ccc(Br)cc1C(=O)/C=C\c1ccc2c(c1)OCO2,Potency,[3],2 µM (active)
same,Potency,[1],3.16 µM (active)
same,"activity change, positive = activation",[2],-91.5% [at 11.4 µM]
same,Potency,[4],3.16 µM (active)
same,Potency,[5],0.0631 µM (active)
C[C@@]12CC[C@H]3[C@@H](CCC4=CC(=O)CC[C@]43C)[C@H]1CC[C@H]2C(=O)CO,Potency,[1],inactive
COC(=O)[C@@H]1C[C@@]2(O)[C@@H](O)[C@@H](O)[C@@H](O)C[C@H]2N1Cc1cccnc1,Potency,[1],inactive
O=C1C=CC(=O)c2c1ccc1c2ccc2ccccc21,Potency,[3],1.26 µM (active)
same,Potency,[5],1.58 µM (active)
Cc1ccc2oc(-c3ccccc3)cc(=O)c2c1,Potency,[1],10 µM (active)
same,Potency,[2],inactive
CC(C)C[C@H](NC(=O)N1CCCCCC1)C(=O)N[C@H](Cc1cn(C)c2ccccc12)C(=O)N[C@H](Cc1ccccn1)C(=O)O,Potency,[3],6.31 µM (active)
CC1=C2C(=COC(C)C2C)C(=O)C(C(=O)O)=C1O (centres undefined),Potency,[1],15.8 µM (active)
COc1c(-c2ccccc2)oc2c(ccc3occc32)c1=O,Potency,[3],1 µM (active)
same,Potency,[1],3.16 µM (active)
same,Potency,[2],inactive
same,Potency,[4],10 µM (active)
same,Potency,[5],3.98 µM (active)
O=C1NO[C@H]2[C@@H]1CN[C@@H]2C(=O)O,Potency,[1],inactive
COC(=O)C1C(c2ccccc2)C2C(=O)c3c(OC)cc(OC)cc3O[C@@]12c1ccc(OC)cc1 (some centres undefined),"activity change, negative = inhibition",[3],-4.65% [at 11.4 µM]
same,Potency,[1],3.98 µM (active)
same,"activity change, positive = activation",[2],-68.8% [at 11.4 µM]
same,"activity change, negative = inhibition",[4],-16.4% [at 11.4 µM]
COc1cc2c(cc1O)C(CCc1ccc(Cl)cc1)N(C)CC2 (centres undefined),Potency,[1],inactive
C[C@@]12CCC3c4ccc(O)cc4CCC3C1CCC2O (some centres undefined),Potency,[1],inactive
C[C@@]1([C@@H](NP(=O)(c2ccccc2)c2ccccc2)c2ccccc2)C[C@H]1CCO,Potency,[1],7.94 µM (active)
same,Potency,[2],inactive
COc1cc2c(cc1OC)C1C(=O)c3c(O)cc4c(c3OC1CO2)C=CC(C)(C)O4 (centres undefined),Potency,[1],15.8 µM (active)
same,Potency,[2],inactive
O=c1c2ccccc2c2ccccc2c(=O)n1-c1cc2c3ccccc3ccc2c2ccccc12,Potency,[3],0.316 µM (active)
same,Potency,[5],0.158 µM (active)
CC(=O)OCC(=O)[C@@]1(O)CCC2C3CC[C@H]4CC(O)CC[C@@]4(C)C3C(=O)C[C@]21C (some centres undefined),Potency,[1],12.6 µM (active)
same,Potency,[2],inactive
CC(=O)OC1CC[C@@]2(C)C3CC(=O)[C@]4(C)C(C(C)=O)=CCC4C3CC[C@H]2C1 (some centres undefined),Potency,[1],inactive
same,Potency,[2],5.01 µM (active)
CCCCCCCCCC[Si](C)(C)CCC(=O)N[C@@H](Cc1ccc(C)cc1)c1ccccc1,Potency,[3],inactive
same,outcome,[6],inactive
same,outcome,[7],inactive
O=[N+]([O-])c1ccc(S(=O)(=O)Cc2ccccc2)c([N+](=O)[O-])c1,Potency,[3],3.16 µM (active)
same,Potency,[1],0.316 µM (active)
same,"activity change, positive = activation",[2],-105% [at 11.4 µM]
same,Potency,[5],2 µM (active)
C=CCn1c(=O)n(CC=C)c(=O)n(CC=C)c1=O,Potency,[1],10 µM (active)
CC(=O)O[C@H]1CC[C@@]2(C)[C@@H](CC[C@H]3[C@H]2CC(=O)[C@@]2(C)[C@@H]3C[C@H]3CC(C)=CC(=O)[C@H]32)C1,"activity change, negative = inhibition",[1],295% [at 11.4 µM]
O=C1NO[C@@H]2CN[C@@H](C(=O)O)[C@H]12,Potency,[1],inactive
COc1ccc2[nH]c(C(=O)c3ccccc3)cc2c1,Potency,[1],7.94 µM (active)
same,Potency,[2],inactive

# Source: PubChem BioAssay (NCATS)
